Common to all, as to experiment: NCI-60 one-dose screen, 48 h (100 = growth as untreated, 0 = no growth, -100 = all killed)
One assay has as its system DU-145 prostate. Conditions: 10 µM unless noted.
The test system of the next assay is K-562 leukemia. The following applies: 10 µM unless noted.
The next assay has as its system MALME-3M melanoma. Conditions: 10 µM unless noted.
The subject of the next assay is MDA-MB-231 breast. Conditions: 10 µM unless noted.
The test system of a further assay is SF-268 CNS. Conditions: 10 µM unless noted.
The subject of another assay is SF-295 CNS. The following applies: 10 µM unless noted.
In the next assay the test system is SF-539 CNS. Conditions: 10 µM unless noted.
The test system of the next assay is UACC-257 melanoma. Conditions: 10 µM.
In another assay the test system is M14 melanoma. Conditions: 10 µM unless noted.
For the next assay, the system named is RXF 393 renal. The following applies: 10 µM unless noted.

Each structure is given as a SMILES string. About 83,000 compounds went through this panel and 20% of them were active in at least one assay; those are over-represented in the sample as a whole.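 Cell lines were cultured in 96-well plates, exposed to a single compound concentration, and assessed for percent growth 48 hours later.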 Values without a mark were called inactive. Active and inactive are the calls of the source. Rule for the calls: active = growth percent below 10; inactive = the rest.

For `COc1ccc(C2CC(c3cccs3)=NN2c2ccc(S(=O)(=O)NC(=O)NCc3cccc(OC)c3)cc2)cc1` (stereo not drawn), the growth in the assay on DU-145 prostate was 106%; in the assay on K-562 leukemia it was 111%; in the assay with MALME-3M melanoma, 31.2%; in the assay on MDA-MB-231 breast, 113%; with SF-268 CNS, 97.9%; with SF-295 CNS, 105%. Besides, the growth was 104% in the assay with SF-539 CNS, 30% with UACC-257 melanoma and 52.1% in the assay on M14 melanoma.

As to `CC/C=C\C[C@H](O)C/C=C1/C(=O)C(Cl)=C[C@@H]1C/C=C\CCCC(=O)O`, the growth with DU-145 prostate is 75.9%; with K-562 leukemia, 3.74% (active); in the assay with MALME-3M melanoma it was 21.7%; in the assay on MDA-MB-231 breast, 43.5%; with RXF 393 renal, 64.2%; in the assay on SF-268 CNS it was 55.9%. The figures for the growth in the assay with SF-295 CNS, in the assay on SF-539 CNS and in the assay on M14 melanoma were 89.2%, 66% and 35.7%, respectively.

For `O=C(/C=C/CN1CCOCC1)Nc1cc2c(Nc3ccc(F)c(Cl)c3F)ncnc2cc1OCCOC(F)F`, the growth in the assay on DU-145 prostate was 39.7%; with K-562 leukemia it was 52%; in the assay with MALME-3M melanoma, 81.6%; in the assay on MDA-MB-231 breast, 33.8%; in the assay on RXF 393 renal, 36.4%; in the assay with SF-268 CNS it was 48.3%. Also, the figures for the growth with SF-295 CNS, with SF-539 CNS and in the assay with M14 melanoma were 71.7%, 63.5% and 62.3%, respectively.

As to `CCOC(=O)c1cc(/C(=N\O)c2cc(OC)c(OC)c(OC)c2)n2cc(C)cc(C)c12`, the growth with DU-145 prostate is 41.9%; in the assay with K-562 leukemia it was 12.5%; with MALME-3M melanoma, 37.8%; with MDA-MB-231 breast, 34.7%; in the assay with RXF 393 renal it was 36.1%; in the assay with SF-268 CNS it was 38.7%. Besides, the results for the growth in the assay on SF-295 CNS, in the assay with SF-539 CNS and in the assay with M14 melanoma were 1.85% (active), 15.8% and 10.5%, respectively.

Consider `CCN(CC)CCSc1c2ccc(Cl)cc2nc2ccc(OC)cc12`, for which the growth in the assay with DU-145 prostate is -38% (active); with K-562 leukemia it was 9.42% (active); in the assay on MALME-3M melanoma it was 101%; with MDA-MB-231 breast, 51.9%; in the assay on RXF 393 renal, 116%; with SF-268 CNS, 96.7%. Besides, the results for the growth in the assay with SF-295 CNS, in the assay on SF-539 CNS and in the assay with M14 melanoma were 105%, 99.6% and 79%, respectively.

Take `CCN(Cc1ccc(CN(CC)C(=O)C(Br)Br)cc1)C(=O)C(Br)Br`: the growth in the assay on DU-145 prostate is 14.1%; with K-562 leukemia, 27.1%; in the assay with MALME-3M melanoma, 52.6%; in the assay with MDA-MB-231 breast, 28.2%; in the assay with RXF 393 renal, 67.9%; in the assay with SF-268 CNS, 51.6%. The figures for the growth with SF-295 CNS, in the assay on SF-539 CNS and in the assay with M14 melanoma were 45.9%, 53.6% and 24.9%, respectively.

As for `CCC(=O)Oc1ccc2c(c1)CC[C@@H]1[C@@H]2CC[C@]2(C)C[C@H](OC(=O)CC)C[C@@H]12`, the growth in the assay on DU-145 prostate is 79.2%; in the assay on K-562 leukemia it was 29.4%; in the assay on MALME-3M melanoma, 80.1%; in the assay with MDA-MB-231 breast, 71.4%; in the assay on RXF 393 renal, 86.2%; with SF-268 CNS, 80.1%. Further, the results for the growth in the assay with SF-295 CNS, with SF-539 CNS and in the assay on M14 melanoma were 51.6%, 76.6% and 50.5%, respectively.

On to `CC1CCN(C(=O)CSc2nc3sc4c(c3c(=O)[nH]2)CCCC4)CC1`, for which the growth with DU-145 prostate is 101%; in the assay with K-562 leukemia, 86.1%; in the assay on MALME-3M melanoma, 109%; in the assay on MDA-MB-231 breast, 105%; in the assay on RXF 393 renal it was 117%; with SF-268 CNS, 113%. In addition, the growth is 88.4% with SF-295 CNS, 98.2% with SF-539 CNS and 109% with M14 melanoma.

Take `O=[N+]([O-])c1c(S(=O)(=O)O)cc2cc(S(=O)(=O)O)ccc2c1[N+](=O)[O-]`: the growth is 107% with DU-145 prostate; 95.7% with K-562 leukemia; 91% in the assay with MALME-3M melanoma; 99.7% in the assay with MDA-MB-231 breast; 109% with RXF 393 renal; 99.5% in the assay with SF-268 CNS. Moreover, the growth in the assay on SF-295 CNS is 105%; in the assay with SF-539 CNS, 98.4%; with M14 melanoma, 99.8%.

With `COc1ccc(/C=C/C(=O)OCC(=O)NNC(=O)c2ccccc2)cc1OC`, the growth in the assay on DU-145 prostate was 101%; in the assay on K-562 leukemia, 90.2%; with MALME-3M melanoma it was 105%; in the assay with MDA-MB-231 breast, 94.8%; in the assay with RXF 393 renal it was 97.1%; in the assay on SF-268 CNS, 108%. The growth in the assay with SF-295 CNS is 89.6%; in the assay on SF-539 CNS, 91%; in the assay with M14 melanoma, 107%.

`Cc1cc(Cl)ccc1OC(C)C(=O)Nc1nnc(C2CC2)s1` (stereo not drawn): the growth with DU-145 prostate is 102%; in the assay with K-562 leukemia, 120%; in the assay on MALME-3M melanoma it was 119%; in the assay with MDA-MB-231 breast, 95.1%; in the assay on SF-268 CNS, 111%; in the assay with SF-295 CNS it was 89%. The growth in the assay on SF-539 CNS is 101%.

Take `COc1cc(Br)c(OC)cc1Br`: the growth in the assay with DU-145 prostate is 106%; in the assay on K-562 leukemia, 104%; in the assay on MALME-3M melanoma, 75.4%; with MDA-MB-231 breast, 85.6%; in the assay on RXF 393 renal, 116%; in the assay with SF-268 CNS, 98.6%. The growth with SF-295 CNS was 94.7%; in the assay on SF-539 CNS, 93.6%; in the assay on M14 melanoma it was 91.5%.

Turning to `O=C(Nc1ccc(F)cc1)c1cc([N+](=O)[O-])ccc1O`, the growth in the assay with DU-145 prostate is 78.3%; in the assay with K-562 leukemia it was 45.3%; with MALME-3M melanoma it was 37.4%; in the assay with MDA-MB-231 breast it was 65.9%; in the assay on RXF 393 renal it was 68.2%; in the assay on SF-268 CNS, 72.9%. Also, the growth in the assay on SF-295 CNS was 78.6%; with SF-539 CNS it was 47.3%; with M14 melanoma, 75.7%.

Consider `O=C(Nc1cc(C(F)(F)F)cc(C(F)(F)F)c1)Nc1ccc(OCc2nnc(-c3ccc(Cl)cc3)o2)c(F)c1`, for which the growth in the assay on DU-145 prostate is 23.8%; with K-562 leukemia, 16.1%; with MALME-3M melanoma, -3.82% (active); in the assay on MDA-MB-231 breast, -17% (active); in the assay on SF-268 CNS, 25.6%; with SF-295 CNS, 8.71% (active). Further, the growth with SF-539 CNS was 10.5%; in the assay on UACC-257 melanoma, 2.65% (active); in the assay on M14 melanoma it was 18.6%.

For `O=S(=O)(NCCCNc1cc(-c2cn(-c3ccccc3)nc2-c2cccc(O)c2)ccn1)c1ccc(C(F)(F)F)cc1`, the growth with DU-145 prostate is 60.8%; in the assay with K-562 leukemia, 3.42% (active); in the assay with MALME-3M melanoma, 22.7%; in the assay with MDA-MB-231 breast it was 4.73% (active); in the assay with RXF 393 renal, 24.7%; in the assay on SF-268 CNS, 44.1%. Also, the results for the growth in the assay on SF-295 CNS, in the assay on SF-539 CNS and in the assay on M14 melanoma were -3.81% (active), 36.7% and 23.5%, respectively.

The values above are taken from PubChem BioAssay (NCI).
